TDP1 inh: TDP1 (human) enzyme inhibition | AID 485290 | Q9NUW8 | Potency, µM (doses to about 130 µM), for inactives: at the top dose activity change, negative = inhibition, usual class: inhibitors | recombinant TDP1, AlphaScreen DNA substrate cleavage | 350,000 compounds, 0.28% hits; note: potency is the fitted concentration of half-maximal effect; % is set by controls: 0 for no effect and ±100 for the full control effect; nearly all actives have a fitted effect of over 40% in size
Target sequence (Q9NUW8 whole entry, looked up): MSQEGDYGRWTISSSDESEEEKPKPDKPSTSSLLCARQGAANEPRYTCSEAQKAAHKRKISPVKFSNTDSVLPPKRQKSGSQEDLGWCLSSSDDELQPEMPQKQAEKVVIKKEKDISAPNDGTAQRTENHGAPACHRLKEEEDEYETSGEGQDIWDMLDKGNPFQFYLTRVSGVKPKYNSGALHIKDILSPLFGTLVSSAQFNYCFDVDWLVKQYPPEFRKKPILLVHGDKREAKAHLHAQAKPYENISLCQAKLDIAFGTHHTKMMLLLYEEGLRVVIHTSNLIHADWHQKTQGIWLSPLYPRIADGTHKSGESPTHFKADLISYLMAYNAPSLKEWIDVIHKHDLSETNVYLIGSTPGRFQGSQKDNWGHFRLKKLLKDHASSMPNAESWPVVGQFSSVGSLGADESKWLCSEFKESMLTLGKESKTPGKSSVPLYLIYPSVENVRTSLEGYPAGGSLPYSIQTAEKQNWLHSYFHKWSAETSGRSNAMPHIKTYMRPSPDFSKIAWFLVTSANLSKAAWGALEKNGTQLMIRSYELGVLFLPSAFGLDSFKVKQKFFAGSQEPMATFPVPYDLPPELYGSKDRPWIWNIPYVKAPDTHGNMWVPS
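AlphaScreen read-out: signal falls as enzyme removes the 3' tyrosine-FITC from a 5'-biotinylated DNA oligo (15 nM, 5 min, RT). Enzyme was E. coli-made recombinant Tdp1 at 1 nM, exposed to compound for 15 min beforehand; beads 10 ug/ml, 10 min.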
TDP1 cell noCPT: qHTS for Inhibitors of human tyrosyl-DNA phosphodiesterase 1 (TDP1): qHTS in cells in absence of CPT | DT40 Tdp1-/- hTDP1 cells, no CPT, ATP luminescence, 48 h | Potency, µM (series often up to 46.2 µM), for the others: at the top dose activity change, negative = growth inhibition, most hits filed as inhibitors | 420,000 compounds, 15% hits | AID 686978, 2013; note: potency is the fitted concentration of half-maximal effect; % is set by controls: 0 for no effect and ±100 for the full control effect; nearly all actives have a fitted effect of over 55% in size
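Compound effects on proliferation are scored in DT40 Tdp1-/-;hTDP1 cells in the absence of CPT. ATP levels (CellTiter-Glo luminescence) are recorded after a ≥48 hr, 37 °C incubation.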
HepG2 viability: kills HepG2 cells in TGF-b inhibitor counter-screen; 410,000 compounds, 0.76% hits; HepG2 CAGA-GFP viability, ATP luminescence, 18 h; Potency, µM (titrated, usually from 46.1 µM), inactives show at the top dose activity change, negative = cytotoxicity, usual class: cytotoxic; note: potency is the fitted concentration of half-maximal effect
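CellTiter-Glo luminescence gave cytotoxicity after 18 hours at 37 degrees C. The cells were HepG2 CAGA-GFP in 1% FBS DMEM, stimulated with 500 pg/mL TGF-beta after compound addition. %Activity was normalised to no-cell wells (complete cell-killing) and DMSO (no toxicity), and curves were fitted and classified.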
TGFb inhibitor: TGF-b pathway inhibition. AID 588855. 410,000 compounds, 1.2% hits. Potency, µM (highest dose often 46.1 µM), for inactives: at the highest dose activity, negative = inhibition, hits mostly inhibitors. HepG2 CAGA-GFP TGF-b/SMAD3 reporter, GFP fluorescence, 18 h; TGF-beta stimulated, 500 pg/mL final; note: potency is the fitted concentration of half-maximal effect; % is set by controls: 0 for no effect and ±100 for the full control effect; nearly all actives have a fitted effect of over 65% in size
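Cell-based qHTS in HEPG2 carrying a CAGA-GFP Smad reporter; compounds added before 500 pg/mL final TGF-beta, 18 h incubation at 37 degrees C, GFP fluorescence quantified per cell by imaging cytometry.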
IL-1B inflam inh: inhibitors of inflammasome signaling (IL-1 beta secretion); THP-1 LPS/ATP IL-1B secretion, AlphaLISA, 16 h; hits give low values; activity change, % at 57.5 µM; 360,000 compounds, 4.7% hits; in the data active = activity change below about -50%; inconclusive = mostly about -30% to -49%; note: % is set by controls: 0 for no effect and ±100 for the full control effect
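THP-1 cells pretreated 1 hr with compounds (up to 57.5 uM final), then stimulated with LPS (250 ng/mL final) plus ATP (1.25 mM final); secreted IL-1B measured by AlphaLISA after 16 hr, decreased signal indicating inhibition.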
TDP1 cell CPT: growth inhibition of DT40 Tdp1-/-;hTDP1 cells with camptothecin (screen for TDP1 inhibitors); chicken DT40 Tdp1-/-;hTDP1 cells + 20 nM CPT, ATP luminescence, 48 h; Potency, µM (highest dose often 46.2 µM), for inactives: top-dose activity change, negative = growth inhibition, usual class: inhibitors; 420,000 compounds, 12% hits; AID 686979; note: potency is the fitted concentration of half-maximal effect; % is set by controls: 0 for no effect and ±100 for the full control effect; nearly all actives have a fitted effect of over 55% in size
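Chicken DT40 Tdp1-/- cells complemented with human TDP1, 400 cells/well, exposed to compounds plus 20 nM camptothecin for at least 48 h at 37 C; viability read as ATP content by CellTiter-Glo luminescence.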
Active calls of the source: *. A selection: hits, their analogues and other compounds. The true share with any hit is near 18%. Unless noted, calls come from the whole dose curve; as a rule, active = well fitted curve in the direction sought with a large enough effect; inconclusive = small, poorly fitted or top-dose-only effect, or another doubt; inactive = no such curve, though single readings can be large; an effect the other way counts as inactive or inconclusive.

`CCC(=O)Oc1cc(C(C)(C)C)cc2cc(-c3nc(-c4ccc(OC)cc4OC)no3)c(=O)oc12` gave TDP1 inh 3%, TDP1 cell noCPT 16µM*, HepG2 viability -29%, TGFb inhibitor inconclusive and TDP1 cell CPT inconclusive.
Screening Cc1ccc2nc(NC(=O)c3nc(SCc4ccccc4C)ncc3Cl)sc2c1 returned TDP1 inh 5%, TDP1 cell noCPT 16µM*, HepG2 viability -23%, TGFb inhibitor -15% and TDP1 cell CPT -29%.
COc1ccccc1CNC(=O)c1ccc(-c2nc(CS(=O)(=O)c3ccc(C)cc3)c(C)o2)cc1 was read as TDP1 inh 3%, TDP1 cell noCPT 23µM*, HepG2 viability 0%, TGFb inhibitor -7% and TDP1 cell CPT inconclusive.
For O=C(NCc1ccccn1)c1cn(-c2ccccc2)nc1-c1ccc(Cl)cc1 the results were TDP1 inh 3%, TDP1 cell noCPT 26µM*, HepG2 viability 0%, TGFb inhibitor -15%, IL-1B inflam inh 0 and TDP1 cell CPT inconclusive.
Screening Cc1cc(Br)ccc1NC(=O)CN(C)C(=O)C1CCN(C(=O)c2ccc(F)cc2)CC1 returned TDP1 cell noCPT inconclusive, HepG2 viability 9%, TGFb inhibitor 2%, IL-1B inflam inh -6 and TDP1 cell CPT -29%.
O=C(O)COc1ccc(/C=N/NC(=O)/C(=C/C=C/c2ccccc2)NC(=O)c2ccccc2)cc1 was read as TDP1 cell noCPT 17%, HepG2 viability -17%, TGFb inhibitor -7%, IL-1B inflam inh -8 and TDP1 cell CPT -8%.
Screening Cc1ccc(NC(=O)CN(C)C(=O)c2ccccc2OCc2c(C)noc2C)cc1 returned TDP1 cell noCPT -14%, HepG2 viability 2%, TGFb inhibitor -3%, IL-1B inflam inh -7 and TDP1 cell CPT -23%.
For CCN(CC)C(c1ccc(C)cc1)c1nnnn1C1CCCCC1 (configuration not stated) the results were TDP1 inh -5%, TDP1 cell noCPT 18µM*, HepG2 viability 0%, TGFb inhibitor -1%, IL-1B inflam inh -8 and TDP1 cell CPT inconclusive.
`CC12CCC=CC1C(c1ccc(F)c(/C=C/c3ccccc3)c1)N(Cc1ccccc1)C2=O` (configuration not stated) gave TDP1 inh -4%, HepG2 viability -6% and TGFb inhibitor -1%.
CCOC(=O)CCC(=O)Nc1ccc(S(=O)(=O)N2CCc3ccccc32)cc1 was read as TDP1 inh 6%, TDP1 cell noCPT 3%, HepG2 viability 2%, TGFb inhibitor -3%, IL-1B inflam inh 0 and TDP1 cell CPT 2%.
`COc1ccc(C2=Nn3c(nnc3-c3ccc(OC)cc3)SC2)cc1` gave TDP1 inh 9%, TDP1 cell noCPT 1µM*, HepG2 viability -1%, TGFb inhibitor inconclusive, IL-1B inflam inh 2 and TDP1 cell CPT 1.8µM*.
Screening CN(C(=O)c1ccc(NC(=O)C2CCCN(C(=O)OC(C)(C)C)C2)cc1)C1CC1 (configuration not stated) returned TDP1 inh 3%, TDP1 cell noCPT inconclusive, HepG2 viability 3%, TGFb inhibitor -5%, IL-1B inflam inh 8 and TDP1 cell CPT inconclusive.
`COc1ccc(N(CC(=O)Nc2cc(Cl)ccc2C)S(=O)(=O)c2c(C)n[nH]c2C)cc1` gave TDP1 inh 5%, TDP1 cell noCPT 5.2µM*, HepG2 viability -1%, TGFb inhibitor -20%, IL-1B inflam inh -10 and TDP1 cell CPT 4.1µM*.
Screening O=c1c2ccccc2nnn1-c1ccccc1 returned TDP1 cell noCPT -21%, HepG2 viability -3%, TGFb inhibitor -2%, IL-1B inflam inh -1 and TDP1 cell CPT -1%.

Screens deposited in PubChem BioAssay by National Center for Advancing Translational Sciences (NCATS).
